Several values for one entry are separate records, joined by “and”; a condition that tells them apart may be missing. Equal values may be shown once. Results filed as inconclusive are left out. Activity calls are given as the source filed them. Unless noted, calls come from the whole dose curve; as a rule, active = well fitted curve in the direction sought with a large enough effect in the repeat runs; inconclusive = weak or mixed curves; inactive = no such curve, though single readings can be large; an effect the other way counts as inactive or inconclusive.
Legend:
[1] = qHTS assay for small molecule agonists of the p53 signaling pathway (AID 651631; calls by dose curve; note: potency is the fitted concentration of half-maximal effect; nearly all actives have a fitted effect of over 15% in size)
Outline: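 Testing took place in human colorectal HCT-116 cells with stable p53RE-driven beta-lactamase. After 16 h of compound exposure at 37 °C, a FRET substrate was added and fluorescence recorded 2 h later.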

[2] = qHTS assay for small molecules that induce genotoxicity in human embryonic kidney cells expressing luciferase-tagged ATAD5 (AID 651632); note: % is set by controls: 0 for no effect and ±100 for the full control effect; nearly all actives have a fitted effect of over 15% in size
Outline: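 HEK293T cells carrying luciferase-tagged ATAD5 were given compound or DMSO vehicle and incubated 16 hr at 37C, 5% CO2. Luciferase activity was read after 30 min at room temperature with Amplite; a rise signals genotoxic stress.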

[3] = qHTS assay for small molecule agonists of the p53 signaling pathway - cell viability (AID 651633; calls by dose curve; note: potency is the fitted concentration of half-maximal effect; nearly all actives have a fitted effect of over 30% in size)
Outline: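 p53RE-bla cells were treated with compound for 16 hours at 37 C. Cytotoxicity was then measured as CellTiter-Glo luminescence after 30 min at room temperature.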

[4] = qHTS assay for small molecules that induce genotoxicity in human embryonic kidney cells expressing luciferase-tagged ATAD5 - cell viability (AID 651634; calls by dose curve; note: nearly all actives have a fitted effect of over 25% in size; note: potency is the fitted concentration of half-maximal effect)
Outline: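 HEK293T cells carrying luciferase-tagged ATAD5, 2,000 cells/well, exposed to compound for 15.5 hr at 37C. Viability read as live-cell protease activity by CellTiter-Fluor fluorescence after 30 min at 37C.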

[5] = qHTS assay to test for compound auto fluorescence at 535 nm (green) in HepG2 cells (AID 720675); note: % is set by controls: 0 for no effect and ±100 for the full control effect
[6] = qHTS assay to test for compound auto fluorescence at 460 nm (blue) in HEK293 cells (AID 720678); note: % is set by controls: 0 for no effect and ±100 for the full control effect
Outline: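 HEK293 cells (2,000/well, medium with 10% dialyzed FBS) attached 4-5 hr, then exposed to compound overnight at 37C, 5% CO2. Blue fluorescence read at 405/460 nm, with triamterene as reference fluorophore.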

[7] = qHTS assay to test for compound auto fluorescence at 590 nm (red) in HEK293 cells (AID 720679); note: % is set by controls: 0 for no effect and ±100 for the full control effect
Outline: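 HEK293 cells (2,000/well, 10% dialyzed FBS) attached 4-5 hr, then dosed with compound or DMSO and incubated overnight at 37C, 5% CO2. Red fluorescence read at 540/590 nm, Rose Bengal sodium as reference fluorophore.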

[8] = qHTS assay to test for compound auto fluorescence at 535 nm (green) in HEK293 cells (AID 720680); note: % is set by controls: 0 for no effect and ±100 for the full control effect
[9] = qHTS assay to test for compound auto fluorescence at 460 nm (blue) in HEK293 cell free culture (AID 720681); note: % is set by controls: 0 for no effect and ±100 for the full control effect
Outline: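 Compounds were added to cell-free DMEM with 10% FBS and fluorescence read directly. The blue channel used 405 nm excitation and 460 nm emission, with triamterene as the reference fluorophore.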

[10] = qHTS assay to test for compound auto fluorescence at 535 nm (green) in HEK293 cell free culture (AID 720682); note: % is set by controls: 0 for no effect and ±100 for the full control effect
Outline: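 DMEM + 10% FBS, cell-free; cpd or DMSO pinned in; Ex485/Em535 read; output as fluorescein-equivalent signal.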

[11] = qHTS assay to test for compound auto fluorescence at 590 nm (red) in HEK293 cell free culture (AID 720683); note: % is set by controls: 0 for no effect and ±100 for the full control effect
Outline: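 Cell-free wells of DMEM with 10% FBS received compound, and intrinsic fluorescence was read at excitation/emission 540/590 nm. Values expressed as equivalence to Rose Bengal sodium.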

[12] = qHTS assay to test for compound auto fluorescence at 590 nm (red) in HepG2 cell free culture (AID 720684); note: % is set by controls: 0 for no effect and ±100 for the full control effect
Outline: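 Compounds are added to culture medium (MEM, 10% FBS) lacking cells, then fluorescence is read at excitation 540 nm, emission 590 nm, with Rose Bengal sodium as the equivalency standard.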

[13] = qHTS assay to test for compound auto fluorescence at 460 nm (blue) in HepG2 cell free culture (AID 720685); note: % is set by controls: 0 for no effect and ±100 for the full control effect
Outline: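 Compound (23 nL) or DMSO pinned into cell-free MEM with 10% FBS; blue fluorescence read at 405/460 nm excitation/emission, expressed as auto-fluorescence equivalency to triamterene.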

[14] = qHTS assay to test for compound auto fluorescence at 535 nm (green) in HepG2 cell free culture (AID 720686); note: % is set by controls: 0 for no effect and ±100 for the full control effect
[15] = qHTS assay to test for compound auto fluorescence at 460 nm (blue) in HepG2 cells (AID 720687); note: % is set by controls: 0 for no effect and ±100 for the full control effect
Outline: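 HepG2 cells in MEM with 10% FBS, attached overnight at 37 C, were exposed to compound or DMSO for 1 hr at 37 C, 5% CO2. Blue fluorescence was read at 405/460 nm, with triamterene as reference fluorophore.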

[16] = biological target: Glucocorticoid receptor (Homo sapiens) (UniProt P04150); experiment: qHTS assay to identify small molecule antagonists of the glucocorticoid receptor (GR) signaling pathway (AID 720692; active = well fitted inhibition curve with a large enough effect in the signal ratio in the repeat runs, not every such curve was filed as active; the % refers to the signal ratio; note: potency is the fitted concentration of half-maximal effect)
Sequence of Glucocorticoid receptor (Homo sapiens) (P04150 whole entry, looked up): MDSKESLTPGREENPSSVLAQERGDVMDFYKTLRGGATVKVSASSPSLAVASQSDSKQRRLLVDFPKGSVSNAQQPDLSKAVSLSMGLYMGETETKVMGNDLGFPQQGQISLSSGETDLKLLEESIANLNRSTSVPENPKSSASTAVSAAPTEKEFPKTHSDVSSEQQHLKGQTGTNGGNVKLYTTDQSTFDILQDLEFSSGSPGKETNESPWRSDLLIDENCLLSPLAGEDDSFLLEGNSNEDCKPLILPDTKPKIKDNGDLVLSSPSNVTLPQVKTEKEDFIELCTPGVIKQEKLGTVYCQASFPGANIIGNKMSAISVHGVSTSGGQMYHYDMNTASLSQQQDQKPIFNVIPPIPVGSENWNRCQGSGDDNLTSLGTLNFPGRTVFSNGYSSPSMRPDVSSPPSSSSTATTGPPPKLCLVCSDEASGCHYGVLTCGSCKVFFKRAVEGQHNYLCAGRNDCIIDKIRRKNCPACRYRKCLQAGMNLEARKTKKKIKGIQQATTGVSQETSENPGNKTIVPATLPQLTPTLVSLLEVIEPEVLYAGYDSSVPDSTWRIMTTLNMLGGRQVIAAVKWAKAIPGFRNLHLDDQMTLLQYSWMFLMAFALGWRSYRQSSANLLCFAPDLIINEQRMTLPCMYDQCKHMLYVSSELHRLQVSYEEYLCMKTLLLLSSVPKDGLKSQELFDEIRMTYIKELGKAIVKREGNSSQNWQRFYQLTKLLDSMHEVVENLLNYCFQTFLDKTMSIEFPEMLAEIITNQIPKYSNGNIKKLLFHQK
Outline: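 GR-bla HeLa cells carrying a GRE-driven beta-lactamase reporter received compound after 4 h plating, then dexamethasone (5 nM final). After 18 h at 37C, the FRET substrate was loaded for 2 h at room temperature and fluorescence read.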

[17] = biological target: Glucocorticoid receptor (Homo sapiens) (UniProt P04150); experiment: qHTS assay to identify small molecule agonists of the glucocorticoid receptor (GR) signaling pathway (AID 720691; active = well fitted activation curve with a large enough effect in the signal ratio in the repeat runs, not every such curve was filed as active; the % refers to the signal ratio; note: potency is the fitted concentration of half-maximal effect)
Outline: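 GR-bla HeLa cells carrying a GRE-driven beta-lactamase reporter, exposed to compounds for 18 h at 37 C. Reporter activation read as fluorescence after 2 h with LiveBLAzer B/G FRET substrate at room temperature.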

[18] = qHTS assay for small molecule disruptors of the mitochondrial membrane potential - cell viability (AID 720634; calls by dose curve; note: nearly all actives have a fitted effect of over 20% in size; note: potency is the fitted concentration of half-maximal effect)
Outline: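 HepG2 cells, 2,000 per well, attached overnight, then treated 1 hr at 37 C, 5% CO2. Viability read as ATP by CellTiter-Glo luminescence after 30 min at room temperature. Read in the same wells as the m-MPI membrane-potential dye assay.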

[19] = qHTS assay for small molecule disruptors of the mitochondrial membrane potential (AID 720635); note: potency is the fitted concentration of half-maximal effect
Outline: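 HepG2 cells exposed to compound 1 hr at 37C, then Mito-MPS dye 30 min. Ratio read of aggregate (540/590 nm) versus monomer (490/535 nm) fluorescence.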

[20] = qHTS assay to test for compound auto fluorescence at 590 nm (red) in HepG2 cells (AID 720674); note: % is set by controls: 0 for no effect and ±100 for the full control effect
Outline: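 HepG2 cells, 2,000 per well in MEM with 10% FBS, attached overnight at 37 C, then got 23 nL compound or DMSO. After 1 hr at 37 C, 5% CO2, red fluorescence was read at 540/590 nm against Rose Bengal sodium as reference.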

Clc1ccc(C(c2ccccc2Cl)C(Cl)(Cl)Cl)cc1 (stereo not drawn)
inactive: Potency [2] | Potency [4] | outcome [5] | Potency [6] | outcome [7] | outcome [8] | Potency [9] | outcome [10] | outcome [11] | outcome [12] | Potency [13] | outcome [14] | Potency [15]
active: Potency [1] 69 µM | Potency [3] 54.8 µM and 40.2 µM | Potency [16] 22 µM and 20.3 µM

CCC(C)c1cc([N+](=O)[O-])cc([N+](=O)[O-])c1OC(=O)C=C(C)C (stereo not drawn)
active: Potency [1] 12.2 µM | Potency [4] 30.6 µM | Potency [16] 19.5 µM
inactive: Potency [2] | outcome [5] | Potency [6] | outcome [7] | outcome [8] | Potency [9] | outcome [11] | outcome [12] | Potency [13] | outcome [14] | Potency [15] | Potency [17]

ClC1=C(Cl)C2(Cl)C3C(Cl)C=CC3C1(Cl)C2(Cl)Cl (stereo not drawn)
active: Potency [3] 68.9 µM and 54.5 µM | Potency [19] 27.4 µM and 54.5 µM
inactive: Potency [2] | Potency [4] | Potency [18] | outcome [20] | outcome [5] | Potency [6] | outcome [7] | outcome [8] | Potency [9] | outcome [10] | outcome [11] | outcome [12] | Potency [15]

O=c1oc2ccccc2c(O)c1Cc1c(O)c2ccccc2oc1=O
inactive: Potency [2] | Potency [4] | fluorescence, relative to Rose Bengal [20] -0.349% [at 18.6 µM] | fluorescence, % of fluorescein control [5] 0.0236% [at 18.6 µM] | fluorescence, % of triamterene [6] 0.108% [at 18.6 µM] | fluorescence, % of fluorescent control [7] -0.0848% [at 18.6 µM] | fluorescence, % of fluorescein [8] 0.155% [at 18.6 µM] | fluorescence, % of fluorescent control [9] 0.0571% [at 18.6 µM] | fluorescence, % of fluorescent control [11] 0.108% [at 18.6 µM] | fluorescence, % of Rose Bengal [12] 0.445% [at 18.6 µM] | fluorescence, % of fluorescent control [13] -0.0804% [at 18.6 µM] | fluorescence, % of fluorescein control [14] 0.114% [at 18.6 µM] | fluorescence, % of fluorescent control [15] 0.0049% [at 18.6 µM]
active: Potency [1] 0.639 µM | Potency [3] 507 nM

O=C(O)c1cc[c]([Hg][Cl])cc1
inactive: Potency [18] | outcome [20] | outcome [5] | Potency [6] | outcome [7] | outcome [8] | Potency [9] | outcome [10] | outcome [11] | outcome [14] | Potency [15] | Potency [16]
active: Potency [1] 61.1 µM

CCOC(=O)C1(c2ccccc2)CCN(CCC(C#N)(c2ccccc2)c2ccccc2)CC1
active: Potency [1] 3.76 µM and 26.6 µM | Potency [3] 1.88 µM and 9.44 µM | Potency [17] 60 µM
inactive: Potency [2] | Potency [4] | outcome [20] | outcome [5] | Potency [6] | outcome [7] | outcome [8] | Potency [9] | outcome [10] | outcome [11] | outcome [12] | outcome [14] | Potency [15]

S=C=Nc1cccc2ccccc12
active: Potency [3] 48100 nM | Potency [18] 48.1 µM | Potency [19] 17.1 µM | Potency [16] 17.2 µM
inactive: Potency [2] | Potency [4] | outcome [20] | outcome [5] | Potency [6] | outcome [7] | outcome [8] | Potency [9] | outcome [10] | outcome [11] | outcome [12] | Potency [13] | outcome [14] | Potency [15]
